A short description of assay [1]: Wnt pathway potentiators raising nuclear beta-catenin – imaging, WNT3A-conditioned medium, mouse C2C12, NPC library, primary screen (AID 1117326; in the data active means nuclear beta-catenin stimulation mostly above about 4.2%, no sharp cut-off; inactive means mostly below about 10%). The following applies: stronger effect = higher value.
A short description of assay [2]: stimulators of insulin release from INS-1E, primary screen, cell-based, 5 mM glucose, NPC library (AID 1117329;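 active means compound raises insulin release from rat beta cells at 5 mM glucose, no numeric limit stated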). The following applies: rat INS-1E insulin secretion, at 10 µM, stronger effect = higher value.
The nature of assay [3]: growth inhibition of GSK3B-pretreated HCT116 cells – cell-based, CellTiter-Glo, 0.2 to 20 µM (AID 1117336;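 active means compounds lowering colon cancer cell viability after pretreatment blocking the GSK3B kinase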). The conditions noted are these: HCT116 viability after GSK3B inhibitor, at 20 µM, stronger effect = higher value. A general note: ATP-based viability assays read luminescence as a measure of living cells.
The nature of assay [4]: inhibition of endothelial tube formation, primary screen, imaging, VEGF stimulated, CD31 staining, tube area, NPC library (AID 1117340;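 active means compound that reduces growth-factor-driven endothelial tube area in a mixed cell culture, no cutoff stated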). The conditions noted are these: VEGF-stimulated ADSC/ECFC co-culture, at 10 µM, stronger effect = higher value.
Assay [5] in a line: GLP1 release stimulators, primary, NCI-H716, NPC library (AID 1117341;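 active means compound raises GLP1 secretion from the human gut endocrine cells, with no numeric limit stated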). The conditions noted are these: NCI-H716 cells, at 10 µM, stronger effect = higher value.
Assay [6] in a line: HCT116 colon cancer cell growth inhibition, primary screen, CellTiter-Glo luminescence, NPC library (AID 1117342;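 active means compounds that lower survival of HCT116 colon cancer cells in the luminescence readout, no numeric limit stated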). The conditions noted are these: at 20 µM (top of the series).
Assay [7] is described as follows: reduced SW480 viability measured with CellTiter-Glo, NPC library, primary (AID 1117343;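 active means compounds that lower viability of the colon cancer cells in the luminescence readout, with no numeric limit stated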). The following applies: CellTiter-Glo luminescence; at 20 µM (top of the series) unless noted.
Assay [8] is described as follows: NPC library primary testing for decreased DLD-1 cell viability via CellTiter-Glo (AID 1117346;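 active means compounds that lower survival of DLD-1 colon cancer cells in the luminescence readout, no cutoff given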). The following applies: DLD-1 viability, CellTiter-Glo luminescence; at 20 µM (top of the series).
Assay [9] in a line: viability loss in pontine glioma line – cell-based, JHH-DIPG-1, MIPE4.0, CellTiter-Glo, qHTS, dose response (AID 1347062; cut-off not given, nearly all actives have AC50 up to about 27 µM;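 on AC50: cells exposed to compound for two days before readout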). The conditions noted are these: JHH-DIPG-1 viability, CellTiter-Glo ATP luminescence.
The nature of assay [10]: viability loss in pontine glioma line – cell-based, SU-DIPG-IV, MIPE4.0, CellTiter-Glo, qHTS, dose response (AID 1347063; cut-off not given, nearly all actives have AC50 up to about 30 µM;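 further: compound exposure lasted 48 hours before the viability readout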). The following applies: CellTiter-Glo ATP luminescence.
Assay [11] is described as follows: growth inhibition of DIPG cells – cell-based, MIPE4.0 library, CellTiter-Glo luminescence, qHTS (AID 1347066; cut-off not given, nearly all actives have AC50 up to about 30 µM;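 further: cells exposed to compound for 48 hours before readout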). The following applies: SU-DIPG-VI viability, CellTiter-Glo ATP luminescence.
The nature of assay [12]: viability loss in pontine glioma line – cell-based, SU-DIPG-XXV, MIPE5.0, CellTiter-Glo, qHTS, dose response (AID 1347065; cut-off not given, nearly all actives have AC50 up to about 26 µM;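 further: cells exposed to compound for 48 hours before ATP readout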). The following applies: CellTiter-Glo ATP luminescence.
A short description of assay [13]: JHH-DIPG-1 glioma cell viability, MIPE5.0 library, CellTiter-Glo luminescence, qHTS (AID 1347067; cut-off not given, nearly all actives have AC50 up to about 26 µM;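 further: cells exposed to compound for 48 hours before readout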). The following applies: JHH-DIPG-1 glioma viability, CellTiter-Glo ATP luminescence.
Assay [14] is described as follows: viability loss with induced miR-34 in A549 – imaging, A549 dox-inducible miR-34, nuclei and caspase counts, primary screen (AID 1347080;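 active means compounds whose cell count with miR-34 switched on is under 0.7 times the count with it off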). The conditions noted are these: A549 miR-34 inducible, Hoechst nuclei count, 48 h.
Assay [15] is described as follows: MELAS cybrid and Rieske KO viability enhancers – cell-based, MELAS cybrids, Rieske KO mouse fibroblasts, CellTiter-Glo, primary screen (AID 1508586;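 active means mean z-score across replicates of 1.96 or higher in either the MELAS or the Rieske mutant cell line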;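 further: z relative to plate mean and SD of compound and empty wells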). The following applies: low glucose.
Assay [16] in a line: drug combination growth inhibition, ovarian cancer – cell-based, oncology-focused library, rucaparib conditional, profiling panel (AID 1508598). The following applies: patient-derived ovarian cancer cells, CellTiter-Glo viability, 144 h, stronger effect = lower value.
Setting [17] is: stronger effect = lower value, cell number ratio, induced over uninduced.
[18] abbreviates: measured here: relative caspase fold change +Dox/-Dox.
Setting [19] is: measured here: total cells with miR-34 induction, stronger effect = lower value.
Setting [20] is: measured here: total cells without miR-34 induction.
Setting [21] is: MELAS cybrid survival, CellTiter-Glo 48 h, stronger effect = higher value.
Where [22] appears, read: Rieske KO mouse fibroblast survival, CellTiter-Glo 72 h.

What is called AC50 is the concentration giving half of the maximal activity seen. By viability is commonly meant a read-out of living cells in per cent, often relative to untreated cells.

Inconclusive results are not listed. Calls of active or inactive are those of the source.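 How the source made its calls, unless noted: active means normalized viability below 100% at a tested concentration; inactive means the rest.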

Regarding `O=C(CS(=O)Cc1ccco1)NC/C=C\COc1cc(CN2CCCCC2)ccn1` (stereo not given), the nuclear beta-catenin stimulation in assay [1] (at 10 µM) is -0.3% (inactive); in [1] (stimulation, at 2 µM), -0.8%. Also, the insulin secretion stimulation in assay [2] was 4% (inactive). For the same compound, the viability decrease in assay [3] was -4.8% (inactive). Further, in [4], the tube area decrease was 8% (inactive). Besides, in assay [5], the GLP1 secretion stimulation was -0.5% (inactive). Besides, the inhibition of viability in assay [6] was 2.2% (inactive). Further, the viability decrease (inhibition) in assay [7] was -8.8% (inactive); in assay [8] it was 6.7% (inactive). For the same compound, the compound was called inactive in [9], in assay [10] and in assay [11].

Consider `COc1cc(Nc2c(C#N)cnc3cc(OCCCN4CCN(C)CC4)c(OC)cc23)c(Cl)cc1Cl`, for which the nuclear beta-catenin stimulation in assay [1] (at 10 µM) is 17.6% (inactive); in [1] (stimulation, at 2 µM) it was -1%. Further, the insulin secretion stimulation in assay [2] was 2.2% (inactive). For the same compound, in [3], the viability decrease is 110% (active). In addition, the tube area decrease in assay [4] is 1.5% (inactive). In [5], the GLP1 secretion stimulation is 47.9% (active). The inhibition of viability in assay [6] was 113% (active). In addition, the figures for the viability decrease (inhibition) in assay [7] and in [8] were 132% (active) and 102% (active), respectively. Also, the AC50 in assay [9] was 20.9 µM (active); in [10] it was 20.9 µM (active); in assay [12], 13.2 µM (active); in assay [13], 11.8 µM (active). For the same compound, the results for the fold change in [14] (setting [17]) and in assay [14] (setting [18]) were 0.893 (inactive) and 0.682, respectively. In addition, the cell count in assay [14] (setting [19]) is 986; in assay [14] (setting [20]) it was 1100. Moreover, the z-score in assay [15] (setting [21]) was 2.73 (active); in assay [15] (setting [22]), -0.399. Besides, the viability is 120% (inactive) in assay [16] (at 0.000305 µM, OCI-C5x cells, with rucaparib 10 µM, 100% = cells with rucaparib alone); 107% (inactive) in assay [16] (at 0.000305 µM, OCI-C5x cells, without rucaparib); 88.1% (active) in assay [16] (at 0.000305 µM, OCI-P5x cells, with rucaparib 20 µM, 100% = cells with rucaparib alone); 68.6% (active) in assay [16] (at 0.000305 µM, OCI-P5x cells, without rucaparib); 121% (inactive) in assay [16] (at 0.00122 µM, OCI-C5x cells, with rucaparib 10 µM, 100% = cells with rucaparib alone); 109% (inactive) in [16] (at 0.00122 µM, OCI-C5x cells, without rucaparib). Besides, the viability in assay [16] (at 0.00122 µM, OCI-P5x cells, with rucaparib 20 µM, 100% = cells with rucaparib alone) is 87.4% (active); in assay [16] (at 0.00122 µM, OCI-P5x cells, without rucaparib), 30.3% (active); in [16] (at 0.00488 µM, OCI-C5x cells, with rucaparib 10 µM, 100% = cells with rucaparib alone) it was 119% (inactive); in assay [16] (at 0.00488 µM, OCI-C5x cells, without rucaparib), 107% (inactive); in [16] (at 0.00488 µM, OCI-P5x cells, with rucaparib 20 µM, 100% = cells with rucaparib alone), 101% (inactive); in assay [16] (at 0.00488 µM, OCI-P5x cells, without rucaparib), 102% (inactive). Also, the viability in [16] (at 0.0195 µM, OCI-C5x cells, with rucaparib 10 µM, 100% = cells with rucaparib alone) is 122% (inactive); in assay [16] (at 0.0195 µM, OCI-C5x cells, without rucaparib), 104% (inactive); in [16] (at 0.0195 µM, OCI-P5x cells, with rucaparib 20 µM, 100% = cells with rucaparib alone) it was 96.8% (active); in assay [16] (at 0.0195 µM, OCI-P5x cells, without rucaparib) it was 102% (inactive); in [16] (at 0.0781 µM, OCI-C5x cells, with rucaparib 10 µM, 100% = cells with rucaparib alone), 132% (inactive); in assay [16] (at 0.0781 µM, OCI-C5x cells, without rucaparib) it was 111% (inactive). For the same compound, the viability is 94.7% (active) in assay [16] (at 0.0781 µM, OCI-P5x cells, with rucaparib 20 µM, 100% = cells with rucaparib alone); 103% (inactive) in [16] (at 0.0781 µM, OCI-P5x cells, without rucaparib); 125% (inactive) in assay [16] (at 0.313 µM, OCI-C5x cells, with rucaparib 10 µM, 100% = cells with rucaparib alone); 101% (inactive) in [16] (at 0.313 µM, OCI-C5x cells, without rucaparib); 80.8% (active) in assay [16] (at 0.313 µM, OCI-P5x cells, with rucaparib 20 µM, 100% = cells with rucaparib alone); 91% (active) in assay [16] (at 0.313 µM, OCI-P5x cells, without rucaparib). Also, the viability in [16] (at 1.25 µM, OCI-C5x cells, with rucaparib 10 µM, 100% = cells with rucaparib alone) was 113% (inactive); in [16] (at 1.25 µM, OCI-C5x cells, without rucaparib) it was 108% (inactive); in assay [16] (at 1.25 µM, OCI-P5x cells, with rucaparib 20 µM, 100% = cells with rucaparib alone), 57.8% (active); in assay [16] (at 1.25 µM, OCI-P5x cells, without rucaparib) it was 95.2% (active); in [16] (at 5 µM, OCI-C5x cells, with rucaparib 10 µM, 100% = cells with rucaparib alone) it was 49.5% (active); in [16] (at 5 µM, OCI-C5x cells, without rucaparib), 61.4% (active). Moreover, the viability is 24.4% (active) in assay [16] (at 5 µM, OCI-P5x cells, with rucaparib 20 µM, 100% = cells with rucaparib alone) and 42% (active) in assay [16] (at 5 µM, OCI-P5x cells, without rucaparib).

With `CN1C[C@H]2c3ccccc3Oc3ccc(Cl)cc3[C@@H]2C1`, the nuclear beta-catenin stimulation in assay [1] (at 10 µM) is 0.7% (inactive); in assay [1] (stimulation, at 2 µM), -0.7%. Besides, the insulin secretion stimulation in assay [2] is 9% (inactive). Besides, the viability decrease in assay [3] is 30.4% (inactive). In addition, the tube area decrease in [4] is 28.3% (inactive). For the same compound, the GLP1 secretion stimulation in assay [5] is 4.4% (inactive). The inhibition of viability in assay [6] is 39.3% (inactive). The viability decrease (inhibition) in assay [7] is 80.6% (active); in assay [8], 34.3% (inactive). Further, the outcome in [9], in assay [10] and in assay [11] was inactive. Besides, the z-score in [15] (setting [21]) is 0.874 (inactive); in assay [15] (setting [22]), 0.408.

For the compound `CCCCCCCCCCCCCCCCNc1ccc(C(=O)O)cc1`, the nuclear beta-catenin stimulation in [1] (at 10 µM) is 11.3% (inactive); in [1] (stimulation, at 2 µM), 1.2%. In assay [2], the insulin secretion stimulation is 4.2% (inactive). The viability decrease in [3] was 68.9% (active). In addition, in assay [4], the tube area decrease is 109% (active). In assay [5], the GLP1 secretion stimulation is -2.9% (inactive). The inhibition of viability in assay [6] was 45% (inactive). Also, the viability decrease (inhibition) in [7] was 72.6% (active); in [8], 61.9% (active). Further, the fold change is 0.865 (inactive) in [14] (setting [17]) and 0.501 in assay [14] (setting [18]). In addition, the cell count in assay [14] (setting [19]) was 4330; in [14] (setting [20]) it was 5010.

For the origin of these results see PubChem BioAssay.
